Data from PubChem BioAssay (NCI).
Compounds without any hit were thinned out: in the full panel of roughly 79,000, 15% have a hit. Unmarked numbers belong to inactive results. Active and inactive are the calls of the source. Cut-off read from the data, not from the text of the source: active = growth inhibition above about 70%; inactive = the rest.

Test: NCI Yeast Anticancer Drug Screen. Data for the mgt1 strain (AID 153)
Conditions: S. cerevisiae mgt1 mutant growth inhibition, active compounds read high
Description: Growth inhibition of yeast strains with defined genetic alterations is measured as a screen for potential anti-cancer activity. Selected strains with alterations in DNA damage repair or cell cycle control were exposed to compounds and growth inhibition was measured relative to vehicle treated controls. The strain used in this assay is mgt1

SMILES	growth inhibition (at 1.2 µM)	growth inhibition (at 3.7 µM)	growth inhibition (at 11.0 µM)	growth inhibition (at 33.0 µM)	growth inhibition (at 100.0 µM)
CN(C)/C=C/c1nnc([N+](=O)[O-])s1	-7%	-5%	-5%	-5%	98% (active)
Cc1sc2ccc3ccccc3c2[n+]1C	-9%	-12%	-17%	13%	79% (active)
Cc1ccc(NC(c2ccccc2)c2ccc3cccnc3c2O)cc1 (stereo not given)	0%	2%	1%	2%	0%
O=C(/C=C/c1cc(Cl)cc(Cl)c1O)c1cccc(O)c1	14%	25%	89% (active)	99% (active)	98% (active)
CC(=O)OCC(C)Cc1cc2c(cc1Br)OCO2 (stereo not given)	-3%	-9%	-8%	-9%	16%
CN(C)CCOC1(Cc2ccc(F)cc2)CCC(C(C)(C)C)CC1 (stereo not given)	18%	8%	20%	53%	98% (active)
c1ccc(CCN2CCc3ccccc3C2)cc1	-2%	-3%	4%	6%	16%
Cc1c(C(C)C)cc(OCCO)cc1C(C)C	-4%	-11%	-9%	-12%	7%
